From PubChem BioAssay AID382 (SGCOxCompounds, 2006)
Calls of active or inactive are those of the source. How the calls were made is not given here.

What follows are molecules tested against Dual specificity protein kinase CLK1 (Homo sapiens) (UniProt P49759) (assay: CLK1 binders by thermal stabilization, biophysical, recombinant human kinase, DSF (AID 382)). Conditions: at 10 µM, protein 2 µM, buffer 10 mM HEPES, NaCl 150 mM, stronger effect = higher value.
Sequence of Dual specificity protein kinase CLK1 (Homo sapiens) (P49759 whole entry, looked up): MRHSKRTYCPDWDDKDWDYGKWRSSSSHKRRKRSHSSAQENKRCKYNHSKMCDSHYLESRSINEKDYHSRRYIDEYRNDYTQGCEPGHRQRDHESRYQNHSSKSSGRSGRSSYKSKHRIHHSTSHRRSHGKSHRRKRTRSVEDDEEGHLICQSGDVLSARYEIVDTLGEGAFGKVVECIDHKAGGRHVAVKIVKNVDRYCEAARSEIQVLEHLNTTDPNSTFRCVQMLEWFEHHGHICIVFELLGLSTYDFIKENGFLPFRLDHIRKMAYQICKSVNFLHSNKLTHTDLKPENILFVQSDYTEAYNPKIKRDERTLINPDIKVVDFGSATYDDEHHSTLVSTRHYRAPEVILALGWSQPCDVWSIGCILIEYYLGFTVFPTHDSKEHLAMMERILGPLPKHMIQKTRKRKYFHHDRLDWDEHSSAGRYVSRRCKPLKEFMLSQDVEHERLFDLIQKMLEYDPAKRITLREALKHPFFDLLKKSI
With `O=C1Nc2ccccc2/C1=C\c1cnc[nH]1` the Tm shift was 3.76 Celsius (active). With `O=C1NC(=O)c2c1c1c3ccccc3n3c1c1c2c2ccccc2n1[C@@H]1CCC3O1` the Tm shift was 6.44 Celsius (active). With `CCn1cnc2c(Nc3cccc(Cl)c3)nc(N[C@@H]3CCCC[C@@H]3N)nc21` the Tm shift was 6.54 Celsius (active). `COc1ccc2c(c1)/C(=C/c1cnc[nH]1)C(=O)N2` was tested, and the Tm shift was 3.63 Celsius (active).
